{"source": "the antibiotic and cytotoxicity screens of Wong et al. (2023)", "note": "Hit rate of the full screen: of about 39,000 compounds, about 3,300 (8.5%) were called active. For the sample, actives were picked, then their nearest neighbours and some compounds at random.", "data": [{"system": "HepG2", "test": "cytotoxicity call (relative viability < 0.9)", "conditions": "10 µM", "values": [{"smiles": "C[C@@H]1CN([C@H](C)CO)C(=O)c2cc(NC(=O)Nc3ccc(C(F)(F)F)cc3)ccc2O[C@@H]1CN(C)C(=O)Nc1ccc2c(c1)OCO2", "cytotoxicity call": "inactive"}, {"smiles": "CNC(=NC#N)NCCSCc1nc[nH]c1C", "cytotoxicity call": "inactive"}, {"smiles": "C[C@@H]1CN([C@@H](C)CO)C(=O)Cc2cc(NC(=O)Nc3cccc4ccccc34)ccc2O[C@H]1CN(C)Cc1ccc(-c2ccccc2)cc1", "cytotoxicity call": "inactive"}, {"smiles": "C[C@@H]1CCCCO[C@@H](CN(C)S(=O)(=O)c2cn(C)cn2)[C@@H](C)CN([C@H](C)CO)C(=O)c2cc(NS(C)(=O)=O)ccc2O1", "cytotoxicity call": "inactive"}, {"smiles": "C[C@@H]1CN([C@@H](C)CO)C(=O)c2cccc(NS(C)(=O)=O)c2O[C@@H]1CN(C)C(=O)Nc1ccc(C(F)(F)F)cc1", "cytotoxicity call": "inactive"}, {"smiles": "C[C@H](CO)N1C[C@H](C)[C@H](CN(C)C(=O)Nc2cccc3ccccc23)Oc2ncc(-c3cccc(F)c3)cc2C1=O", "cytotoxicity call": "inactive"}, {"smiles": "C[C@@H]1CN([C@@H](C)CO)C(=O)c2cccc(NS(=O)(=O)c3ccc(Cl)cc3)c2O[C@@H]1CN(C)Cc1ccc(Oc2ccccc2)cc1", "cytotoxicity call": "inactive"}, {"smiles": "C[C@H](CO)N1C[C@H](C)[C@H](CN(C)C(=O)Nc2cccc3ccccc23)Oc2ccc(NC(=O)Cn3cnnn3)cc2C1=O", "cytotoxicity call": "inactive"}, {"smiles": "Cc1noc(C)c1NC(=O)N(C)C[C@@H]1Oc2ccc(NC(=O)CCN3CCOCC3)cc2C(=O)N([C@@H](C)CO)C[C@H]1C", "cytotoxicity call": "inactive"}, {"smiles": "C[C@@H]1CN([C@@H](C)CO)C(=O)c2c(c3ccccc3n2C)-c2ccccc2CO[C@H]1CN(C)CC1CCCCC1", "cytotoxicity call": "inactive"}, {"smiles": "C[C@@H]1CN([C@@H](C)CO)C(=O)c2cc(NC(=O)CCC(F)(F)F)ccc2O[C@@H](C)CCCCO[C@@H]1CN(C)Cc1ccc(C(F)(F)F)cc1", "cytotoxicity call": "inactive"}, {"smiles": "O=C(C[C@H]1CC[C@@H]2[C@H](COC[C@@H](O)CN2Cc2cc(F)ccc2F)O1)N[C@@H]1CCN(Cc2ccccc2)C1", "cytotoxicity call": "active"}, {"smiles": "CO[C@@H]1CN(C)C(=O)c2cc(NC(=O)CC(F)(F)F)ccc2OC[C@@H](C)N(S(=O)(=O)c2cn(C)cn2)C[C@@H]1C", "cytotoxicity call": "inactive"}, {"smiles": "O=C1NC(=O)/C(=C\\c2ccccc2)N1", "cytotoxicity call": "inactive"}, {"smiles": "O=C(C[C@H]1CC[C@H]2[C@@H](COC[C@@H](O)CN2Cc2cc(F)ccc2F)O1)N[C@@H]1CCN(Cc2ccccc2)C1", "cytotoxicity call": "inactive"}, {"smiles": "C[C@@H]1CN([C@H](C)CO)C(=O)Cc2cc(NS(=O)(=O)c3cccs3)ccc2O[C@H]1CN(C)C(=O)Nc1cccc2ccccc12", "cytotoxicity call": "inactive"}, {"smiles": "Cc1noc(C)c1S(=O)(=O)N(C)C[C@H]1Oc2ccc(NS(=O)(=O)c3ccc(Cl)cc3)cc2CC(=O)N([C@H](C)CO)C[C@H]1C", "cytotoxicity call": "inactive"}, {"smiles": "N#C/C(=N\\O)C(=O)c1ccco1", "cytotoxicity call": "inactive"}, {"smiles": "COCC(=O)Nc1ccc2c(c1)C(=O)N(C)C[C@@H](OC)[C@H](C)CN(C(=O)Cc1ccccn1)[C@@H](C)CO2", "cytotoxicity call": "inactive"}, {"smiles": "CCc1nc2ccc(C(=O)Nc3cc(-c4ccccc4)ccc3OC)cn2c1N(C)C(=O)Cc1ccccc1", "cytotoxicity call": "inactive"}, {"smiles": "Cc1cc(CCC[C@H](CC(=O)NO)C(=O)N[C@H](C(=O)N[C@H](C)c2ccccc2)C(C)(C)C)ccc1-c1ccccc1", "cytotoxicity call": "active"}, {"smiles": "C[C@H]1CN([C@@H](C)CO)C(=O)Cc2cc(NC(=O)Cn3cnnn3)ccc2O[C@H]1CN(C)Cc1ccc(Oc2ccccc2)cc1", "cytotoxicity call": "inactive"}, {"smiles": "COc1ccc(NC(=O)Nc2ccc3c(c2)C(=O)N([C@H](C)CO)C[C@H](C)[C@@H](CN(C)S(=O)(=O)c2cccs2)OCCCC[C@H](C)O3)cc1", "cytotoxicity call": "inactive"}, {"smiles": "C[C@@H]1CN([C@H](C)CO)C(=O)c2cc(NC(=O)Nc3cccc4ccccc34)ccc2O[C@H]1CN(C)C(=O)Nc1ccc2c(c1)OCO2", "cytotoxicity call": "inactive"}, {"smiles": "O=C(CCCCCCC(=O)Nc1ccc([C@H]2O[C@@H](CSc3ccccc3)C[C@H](c3ccccc3)O2)cc1)NO", "cytotoxicity call": "inactive"}, {"smiles": "CN(C)C1CCN(C(=O)c2cnc(-c3noc4cc(-c5cccc(C(F)(F)F)c5)ccc34)s2)CC1", "cytotoxicity call": "active"}, {"smiles": "C[C@H](CO)N1C[C@H](C)[C@@H](CN(C)Cc2ccccc2)Oc2ccc(NC(=O)Nc3ccc(C(F)(F)F)cc3)cc2C1=O", "cytotoxicity call": "active"}, {"smiles": "C[C@@H]1CCCCO[C@@H](CN(C)C(=O)CCC(F)(F)F)[C@@H](C)CN([C@H](C)CO)C(=O)c2cc(NS(=O)(=O)c3cccs3)ccc2O1", "cytotoxicity call": "inactive"}, {"smiles": "C[C@H](CO)N1C[C@H](C)[C@@H](CN(C)Cc2ccncc2)Oc2ccc(NC(=O)Cn3cnnn3)cc2C1=O", "cytotoxicity call": "inactive"}, {"smiles": "C[C@@H]1CCCCO[C@H](CN(C)Cc2ccncc2)[C@@H](C)CN([C@H](C)CO)C(=O)c2cc(NC(=O)Nc3ccccc3)ccc2O1", "cytotoxicity call": "inactive"}, {"smiles": "C[C@H]1O[C@@H](n2cc(F)c(=O)[nH]c2=O)[C@H](O)[C@@H]1O", "cytotoxicity call": "inactive"}, {"smiles": "Cn1c(=O)c(=O)n(C)c2cc(S(=O)(=O)N3CCOCC3)ccc21", "cytotoxicity call": "inactive"}, {"smiles": "CCOC(=O)c1nonc1N", "cytotoxicity call": "inactive"}, {"smiles": "C[C@@H]1CN([C@H](C)CO)C(=O)c2cc(NS(=O)(=O)c3ccc(Cl)cc3)ccc2O[C@@H](C)CCCCO[C@H]1CN(C)S(=O)(=O)c1ccccc1", "cytotoxicity call": "active"}, {"smiles": "CCS(=O)(=O)N1CC[C@]2(CC1)CN([C@@H](CO)c1[nH]c3cc(ccc3c12)OC)C(=O)c1ccc(cc1)F", "cytotoxicity call": "inactive"}]}]}
